These results are taken from the supplement of paper PMC7057948, “A genome-wide approach for identification and characterisation of metabolite-inducible systems” (Nature Communications, 2020).

The structures appear in SMILES notation.

In the assay the test system is PhhR/P_H16_RS18365 L-phenylalanine biosensor (pEH137). As to the kind of experiment: relative induction of RFP reporter vs primary effector; higher = stronger activation. Conditions: inducer concentration 5 mM; 6 h; Cupriavidus necator H16; minimal medium + 0.4% gluconate. How it is done:
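Orthogonality screen of 21 primary inducers against 21 transcription factor/inducible promoter–mRFP biosensors in C. necator H16 in minimal medium, robotic 96-well format, 5 mM inducer, 30 °C. OD-normalised RFP fluorescence was read 6 h later and expressed as relative induction (%) = 100 × (FL compound − FL uninduced)/(FL primary inducer − FL uninduced); mean of n=4. Cognate pairs (100% by definition) omitted.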
As to `N[C@@H](Cc1ccc(O)cc1)C(=O)O` [L-tyrosine], the “relative induction of RFP reporter” value was -0.541%.

As to `C=C(CC(=O)O)C(=O)O` [itaconate], the “relative induction of RFP reporter” value was -0.415%.

Take `O=C(O)C(=O)c1ccccc1` [phenylglyoxylate]: the “relative induction of RFP reporter” value was -0.366%.

For `O=C(O)C(O)C(O)C(=O)O` (configuration not stated) [tartrate], the “relative induction of RFP reporter” value was determined as 0.258%.

Regarding `O=C(O)CCO` [3-hydroxypropanoate], the “relative induction of RFP reporter” value is -0.273%.

On to `C=CC(=O)O` [acrylate], for which the “relative induction of RFP reporter” value was -0.318%.

As for `O=C(O)c1ccccc1O` [salicylate], the “relative induction of RFP reporter” value is -0.155%.

For the compound `NCCC(=O)O` [β-alanine], the “relative induction of RFP reporter” value was -0.6%.

For the compound `O=C(O)C1CCCCC1` [cyclohexane-1-carboxylate], the “relative induction of RFP reporter” value is -0.0509%.

As for `O=C(O)c1ccc(O)c(O)c1` [3,4-dihydroxybenzoate], the “relative induction of RFP reporter” value was -0.638%.

`O=CO` [formate]: the “relative induction of RFP reporter” value was -0.0153%.

`O=c1[nH]c(=O)c2nc[nH]c2[nH]1` [xanthine]: the “relative induction of RFP reporter” value is -0.134%.

With `Nc1ccccc1C(=O)C[C@H](N)C(=O)O` [L-kynurenine], the “relative induction of RFP reporter” value was -0.316%.

Consider `O=C(O)CS(=O)(=O)O` [sulfonatoacetate], for which the “relative induction of RFP reporter” value is -0.174%.

Consider `OC1OC[C@H](O)[C@H](O)[C@H]1O` (mixture of isomers) [L-arabinose], for which the “relative induction of RFP reporter” value was -0.00622%.

Take `CC(=O)C(C)O` (configuration not stated) [acetoin]: the “relative induction of RFP reporter” value is -0.273%.

As for `O=C(O)c1ccccc1` [benzoate], the “relative induction of RFP reporter” value was -0.383%.
